Data published in PubChem BioAssay (EPA / NIEHS).
Results filed as inconclusive are left out. Activity calls are given as the source filed them. How the source made its calls: active means hit-call score of the fitted dose curve at least 0.9, where 1 is the maximum; inconclusive means response in the unintended direction; inactive means score below 0.9.

molecular target: human Protein Tyrosine Phosphatase Non-receptor Type 1 (PTPN1), PTPN1 (gene 5770) (UniProt P18031); assay: NVS_ENZ_hPTPN1: NovaScreen (NVS) Enzymatic Assay for human Protein Tyrosine Phosphatase Non-receptor Type 1 (PTPN1) (AID 2283201)
Procedure, shortened: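 Cell-free fluorogenic-substrate activity assay on recombinant enzyme, read 1.33 h after dosing by fluorescence and electrophoretic mobility shift; loss of signal vs DMSO baseline. Primary screen in duplicate at 25 uM, hits then run in concentration-response up to 50 uM.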

Sequence of human Protein Tyrosine Phosphatase Non-receptor Type 1 (PTPN1), PTPN1 (gene 5770) (P18031 whole entry, looked up): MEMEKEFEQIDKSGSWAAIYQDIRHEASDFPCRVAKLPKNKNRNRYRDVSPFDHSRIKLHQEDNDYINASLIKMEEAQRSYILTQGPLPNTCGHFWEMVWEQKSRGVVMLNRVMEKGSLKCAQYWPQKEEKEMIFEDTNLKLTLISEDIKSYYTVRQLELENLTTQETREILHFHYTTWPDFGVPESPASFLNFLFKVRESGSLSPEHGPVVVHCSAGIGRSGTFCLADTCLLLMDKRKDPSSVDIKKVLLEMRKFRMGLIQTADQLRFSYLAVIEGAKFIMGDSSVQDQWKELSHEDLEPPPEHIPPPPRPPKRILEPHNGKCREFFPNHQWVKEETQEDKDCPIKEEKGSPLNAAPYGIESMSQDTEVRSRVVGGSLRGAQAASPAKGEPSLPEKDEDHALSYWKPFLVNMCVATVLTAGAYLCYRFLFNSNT

Compound | AC50 | outcome
CCCCCCCCCCCCc1ccccc1S(=O)(=O)O | 15.5 µM (active) | 
CCC(=C(c1ccc(O)cc1)c1ccc(OCCN(C)C)cc1)c1ccccc1 |  | inactive
CCCCCCCC(=O)O |  | inactive

molecular target: Tyrosine-protein phosphatase non-receptor type 12 (Homo sapiens) (UniProt Q05209); assay: NVS_ENZ_hPTPN12: NovaScreen (NVS) Enzymatic Assay for human Protein Tyrosine Phosphatase Non-receptor Type 12 (PTPN12) (AID 2283204)
Procedure, shortened: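 Single-concentration duplicates (25 uM) preceded singleton concentration-response up to 50 uM for chemicals passing threshold. Cell-free recombinant PTPN12 activity was read 1.33 h after dosing via fluorescence after mobility-shift separation; loss of signal versus DMSO.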

Sequence of Tyrosine-protein phosphatase non-receptor type 12 (Homo sapiens) (Q05209 whole entry, looked up): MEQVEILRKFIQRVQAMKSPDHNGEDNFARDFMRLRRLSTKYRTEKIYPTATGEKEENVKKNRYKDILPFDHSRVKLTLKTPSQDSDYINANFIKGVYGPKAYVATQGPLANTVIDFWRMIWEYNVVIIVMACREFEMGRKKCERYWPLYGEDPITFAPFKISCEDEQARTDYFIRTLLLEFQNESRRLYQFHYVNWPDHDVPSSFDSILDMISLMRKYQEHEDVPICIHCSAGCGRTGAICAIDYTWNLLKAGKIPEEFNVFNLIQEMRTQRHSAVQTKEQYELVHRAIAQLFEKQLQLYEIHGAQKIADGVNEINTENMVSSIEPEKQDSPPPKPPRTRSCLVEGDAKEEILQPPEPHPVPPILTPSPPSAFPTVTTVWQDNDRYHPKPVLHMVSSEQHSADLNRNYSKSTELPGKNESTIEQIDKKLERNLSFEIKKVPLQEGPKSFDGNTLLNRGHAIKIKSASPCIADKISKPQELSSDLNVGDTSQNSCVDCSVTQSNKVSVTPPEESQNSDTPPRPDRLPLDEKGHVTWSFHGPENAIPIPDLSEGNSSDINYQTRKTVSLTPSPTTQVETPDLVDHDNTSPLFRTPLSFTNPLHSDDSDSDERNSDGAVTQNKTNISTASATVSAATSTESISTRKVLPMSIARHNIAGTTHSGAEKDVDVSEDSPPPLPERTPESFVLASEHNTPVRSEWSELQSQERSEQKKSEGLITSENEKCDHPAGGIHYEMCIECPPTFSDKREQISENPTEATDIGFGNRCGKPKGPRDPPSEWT

Compound | AC50 | outcome
CCCCCCCCCCCCc1ccccc1S(=O)(=O)O | 11.3 µM (active) | 
COCC(C)OCC(C)O (stereo not given) |  | inactive
ClC1=C(Cl)C(Cl)(Cl)C(Cl)=C1Cl |  | inactive
O=c1c(-c2ccc(O)cc2)coc2cc(O)ccc12 |  | inactive

molecular target: Tyrosine-protein phosphatase non-receptor type 13 (Homo sapiens) (UniProt Q12923); assay: NVS_ENZ_hPTPN13: NovaScreen (NVS) Enzymatic Assay for human Protein Tyrosine Phosphatase Non-receptor Type 13 (PTPN13) (AID 2283205)
Procedure, shortened: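 Cell-free assay of recombinant human PTPN13 with a fluorescent substrate, product separated by electrophoretic mobility shift and read 0.5 h after dosing. Primary screen at 25 uM in duplicate, then concentration-response up to 50 uM. Loss of signal fitted against DMSO.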

Compound | AC50 | outcome
CCCCCCCCCCCCc1ccccc1S(=O)(=O)O | 21.1 µM (active) | 
CCN(CC)CCNc1ccc(CNC=O)c2sc3ccc(OC)cc3c(=O)c12 |  | inactive
COCC(C)OCC(C)O (stereo not given) |  | inactive

molecular target: Tyrosine-protein phosphatase non-receptor type 14 (Homo sapiens) (UniProt Q15678); assay: NVS_ENZ_hPTPN14: NovaScreen (NVS) Enzymatic Assay for human Protein Tyrosine Phosphatase Non-receptor Type 14 (PTPN14) (AID 2283206)
Procedure, shortened: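 Cell-free recombinant human PTPN14 with fluorescent substrate, read 0.5 h after dosing by fluorescence and electrophoretic mobility shift separating substrate from product. Primary screen at 25 uM in duplicate; hits run to 50 uM maximum; loss of signal versus DMSO.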

Compound | AC50 | outcome
CCCCCCCCCCCCc1ccccc1S(=O)(=O)O | 38.2 µM (active) | 
CC(=O)CC(C)(C)O |  | inactive
O=c1c(-c2ccc(O)cc2)coc2cc(O)ccc12 |  | inactive

molecular target: human Protein Tyrosine Phosphatase Non-receptor Type 4 (PTPN4), PTPN4 (gene 5775) (UniProt P29074); assay: NVS_ENZ_hPTPN4: NovaScreen (NVS) Enzymatic Assay for human Protein Tyrosine Phosphatase Non-receptor Type 4 (PTPN4) (AID 2283208)
Protocol: NVS_ENZ_hPTPN4 is a biochemical, single-readout assay that uses extracted gene-proteins from SF9 in a cell-free assay. Measurements were taken 1.33 hours after chemical dosing in a 384-well plate.NVS_ENZ_hPTPN4 is one of one assay component(s) measured or calculated from the NVS_ENZ_hPTPN4 assay. It is designed to make measurements of enzyme activity, a form of enzyme reporter, as detected with fluorescence intensity signals by Fluorescence and electrophoretic mobility shift technology.Data from the assay component NVS_ENZ_hPTPN4 was analyzed into 1 assay endpoint. This assay endpoint, NVS_ENZ_hPTPN4, was analyzed in the positive analysis fitting direction relative to DMSO as the negative control and baseline of activity. Using a type of enzyme reporter, loss-of-signal activity can be used to understand changes in the enzymatic activity as they relate to the gene PTPN4. Furthermore, this assay endpoint can be referred to as a primary readout, because this assay has produced multiple assay endpoints where this one serves a enzymatic activity function. To generalize the intended target to other relatable targets, this assay endpoint is annotated to the phosphatase intended target family, where the subfamily is non-receptor tyrosine phosphatase.
Binding assays used specific radioligands (tritiated, iodinated) with non-radioactive competitive displacement ligands in agonist or antagonist protocols (as indicated) and various reference compounds and inhibitors to titrate specific binding to receptors and transporters. Most enzyme assays (CYPs, kinases, phosphatases, proteases, HDACs) used recombinant protein and specific substrates (fluorescence mostly, some colorimetric and radioactive) and inhibitors, followed by a biochemical separation of substrate and product. All assays for the biochemical HTS were initially run in duplicate at a single concentration (10 uM for CYP450 assays and 25 uM for all others). Assay-chemical combinations meeting a pre-defined threshold (e.g., 30% inhibition and other criteria defined below) were then run in singleton concentration-response format with maximum concentration of 20 uM for CYPs and 50 uM for all others. Each assay was run with positive and negative controls, and concurrent controls on every plate. The follow-up (secondary) screen tested active chemical-pairs in concentration series, as well as a few additional assays not tested in the primary screen, some selected negative inactives, and several cases re-run in the concentration series for confirmatory purposes.

Sequence of human Protein Tyrosine Phosphatase Non-receptor Type 4 (PTPN4), PTPN4 (gene 5775) (P29074 whole entry, looked up): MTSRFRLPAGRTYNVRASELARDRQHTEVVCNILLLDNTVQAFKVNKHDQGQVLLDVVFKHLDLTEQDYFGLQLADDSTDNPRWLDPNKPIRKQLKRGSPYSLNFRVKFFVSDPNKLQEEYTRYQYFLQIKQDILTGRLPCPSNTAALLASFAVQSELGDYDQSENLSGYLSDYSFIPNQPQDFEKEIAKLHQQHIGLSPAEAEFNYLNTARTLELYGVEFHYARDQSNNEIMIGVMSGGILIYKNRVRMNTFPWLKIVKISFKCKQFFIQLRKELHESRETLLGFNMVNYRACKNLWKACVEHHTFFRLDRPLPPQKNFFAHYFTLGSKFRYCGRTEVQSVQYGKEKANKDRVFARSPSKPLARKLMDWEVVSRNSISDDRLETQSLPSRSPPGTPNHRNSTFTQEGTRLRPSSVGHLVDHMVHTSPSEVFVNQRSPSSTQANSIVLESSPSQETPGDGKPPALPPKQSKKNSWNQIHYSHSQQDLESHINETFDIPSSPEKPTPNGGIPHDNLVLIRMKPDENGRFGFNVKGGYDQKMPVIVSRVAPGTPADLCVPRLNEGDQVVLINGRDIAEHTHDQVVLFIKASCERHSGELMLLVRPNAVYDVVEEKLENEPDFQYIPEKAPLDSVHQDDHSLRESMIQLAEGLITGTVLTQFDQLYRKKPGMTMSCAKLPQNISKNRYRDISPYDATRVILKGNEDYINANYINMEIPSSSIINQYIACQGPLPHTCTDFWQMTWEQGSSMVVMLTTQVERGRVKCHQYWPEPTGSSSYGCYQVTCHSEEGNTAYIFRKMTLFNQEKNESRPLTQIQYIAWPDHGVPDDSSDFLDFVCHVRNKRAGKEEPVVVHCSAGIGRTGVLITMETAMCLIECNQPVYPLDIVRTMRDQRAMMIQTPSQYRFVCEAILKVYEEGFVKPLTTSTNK

Compound | AC50 | outcome
CCCCCCCCCCCCc1ccccc1S(=O)(=O)O | 19.8 µM (active) | 
CN1CCC[C@H]1c1cccnc1 |  | inactive
COCC(C)OCC(C)O (stereo not given) |  | inactive
ClC1=C(Cl)C(Cl)(Cl)C(Cl)=C1Cl |  | inactive
CC[C@H](C)[C@@H](C(=O)O)n1sc2ccccc2c1=O |  | inactive
N#C[C@@H]1CC(F)(F)CN1C(=O)CNC1CC2CCC(C1)N2c1ncccn1 (stereo not given in full) |  | inactive

molecular target: human Protein Tyrosine Phosphatase Non-receptor Type 9 (PTPN9), PTPN9 (gene 5780) (UniProt P43378); assay: NVS_ENZ_hPTPN9: NovaScreen (NVS) Enzymatic Assay for human Protein Tyrosine Phosphatase Non-receptor Type 9 (PTPN9) (AID 2283209)
Procedure, shortened: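 Sf9-expressed enzyme in a cell-free assay, fluorescence read 1.33 h after dosing with mobility-shift separation of substrate and product. Tested at 25 uM in duplicate, then up to 50 uM; signal loss versus DMSO.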

Sequence of human Protein Tyrosine Phosphatase Non-receptor Type 9 (PTPN9), PTPN9 (gene 5780) (P43378 whole entry, looked up): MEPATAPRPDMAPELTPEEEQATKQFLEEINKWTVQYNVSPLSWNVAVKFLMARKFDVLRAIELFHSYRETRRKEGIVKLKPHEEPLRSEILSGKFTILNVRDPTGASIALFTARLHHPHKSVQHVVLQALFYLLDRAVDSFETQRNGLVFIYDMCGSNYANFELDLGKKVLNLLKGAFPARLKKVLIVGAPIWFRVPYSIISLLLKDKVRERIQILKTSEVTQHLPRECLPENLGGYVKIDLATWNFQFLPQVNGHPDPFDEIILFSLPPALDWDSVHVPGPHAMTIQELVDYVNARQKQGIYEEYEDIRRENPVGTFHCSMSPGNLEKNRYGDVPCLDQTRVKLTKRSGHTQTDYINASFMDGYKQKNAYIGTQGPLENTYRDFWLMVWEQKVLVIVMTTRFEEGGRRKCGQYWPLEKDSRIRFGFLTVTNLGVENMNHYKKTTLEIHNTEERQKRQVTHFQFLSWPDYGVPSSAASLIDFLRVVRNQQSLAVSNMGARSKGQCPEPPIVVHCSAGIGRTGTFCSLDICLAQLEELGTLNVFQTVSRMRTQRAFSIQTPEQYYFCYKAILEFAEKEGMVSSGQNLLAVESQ

Compound | AC50 | outcome
CCCCCCCCCCCCc1ccccc1S(=O)(=O)O | 4.22 µM (active) | 
COCC(C)OCC(C)O (stereo not given) |  | inactive
NC(=O)N(O)[C@@H]1C=C[C@H](Oc2cccc(Oc3ccc(F)cc3)c2)C1 |  | inactive

molecular target: human Protein Tyrosine Phosphatase Receptor Type F (PTPRF), PTPRF (gene 5792) (UniProt P10586); assay: NVS_ENZ_hPTPRF: NovaScreen (NVS) Enzymatic Assay for human Protein Tyrosine Phosphatase Receptor Type F (PTPRF) (AID 2283213)
Procedure, shortened: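 Cell-free fluorescence enzyme assay with recombinant protein and substrate; product separated by electrophoretic mobility shift. Read 1 h after dosing, single 25 uM duplicate screen, then concentration-response up to 50 uM; loss of signal vs DMSO.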

Sequence of human Protein Tyrosine Phosphatase Receptor Type F (PTPRF), PTPRF (gene 5792) (P10586 whole entry, looked up): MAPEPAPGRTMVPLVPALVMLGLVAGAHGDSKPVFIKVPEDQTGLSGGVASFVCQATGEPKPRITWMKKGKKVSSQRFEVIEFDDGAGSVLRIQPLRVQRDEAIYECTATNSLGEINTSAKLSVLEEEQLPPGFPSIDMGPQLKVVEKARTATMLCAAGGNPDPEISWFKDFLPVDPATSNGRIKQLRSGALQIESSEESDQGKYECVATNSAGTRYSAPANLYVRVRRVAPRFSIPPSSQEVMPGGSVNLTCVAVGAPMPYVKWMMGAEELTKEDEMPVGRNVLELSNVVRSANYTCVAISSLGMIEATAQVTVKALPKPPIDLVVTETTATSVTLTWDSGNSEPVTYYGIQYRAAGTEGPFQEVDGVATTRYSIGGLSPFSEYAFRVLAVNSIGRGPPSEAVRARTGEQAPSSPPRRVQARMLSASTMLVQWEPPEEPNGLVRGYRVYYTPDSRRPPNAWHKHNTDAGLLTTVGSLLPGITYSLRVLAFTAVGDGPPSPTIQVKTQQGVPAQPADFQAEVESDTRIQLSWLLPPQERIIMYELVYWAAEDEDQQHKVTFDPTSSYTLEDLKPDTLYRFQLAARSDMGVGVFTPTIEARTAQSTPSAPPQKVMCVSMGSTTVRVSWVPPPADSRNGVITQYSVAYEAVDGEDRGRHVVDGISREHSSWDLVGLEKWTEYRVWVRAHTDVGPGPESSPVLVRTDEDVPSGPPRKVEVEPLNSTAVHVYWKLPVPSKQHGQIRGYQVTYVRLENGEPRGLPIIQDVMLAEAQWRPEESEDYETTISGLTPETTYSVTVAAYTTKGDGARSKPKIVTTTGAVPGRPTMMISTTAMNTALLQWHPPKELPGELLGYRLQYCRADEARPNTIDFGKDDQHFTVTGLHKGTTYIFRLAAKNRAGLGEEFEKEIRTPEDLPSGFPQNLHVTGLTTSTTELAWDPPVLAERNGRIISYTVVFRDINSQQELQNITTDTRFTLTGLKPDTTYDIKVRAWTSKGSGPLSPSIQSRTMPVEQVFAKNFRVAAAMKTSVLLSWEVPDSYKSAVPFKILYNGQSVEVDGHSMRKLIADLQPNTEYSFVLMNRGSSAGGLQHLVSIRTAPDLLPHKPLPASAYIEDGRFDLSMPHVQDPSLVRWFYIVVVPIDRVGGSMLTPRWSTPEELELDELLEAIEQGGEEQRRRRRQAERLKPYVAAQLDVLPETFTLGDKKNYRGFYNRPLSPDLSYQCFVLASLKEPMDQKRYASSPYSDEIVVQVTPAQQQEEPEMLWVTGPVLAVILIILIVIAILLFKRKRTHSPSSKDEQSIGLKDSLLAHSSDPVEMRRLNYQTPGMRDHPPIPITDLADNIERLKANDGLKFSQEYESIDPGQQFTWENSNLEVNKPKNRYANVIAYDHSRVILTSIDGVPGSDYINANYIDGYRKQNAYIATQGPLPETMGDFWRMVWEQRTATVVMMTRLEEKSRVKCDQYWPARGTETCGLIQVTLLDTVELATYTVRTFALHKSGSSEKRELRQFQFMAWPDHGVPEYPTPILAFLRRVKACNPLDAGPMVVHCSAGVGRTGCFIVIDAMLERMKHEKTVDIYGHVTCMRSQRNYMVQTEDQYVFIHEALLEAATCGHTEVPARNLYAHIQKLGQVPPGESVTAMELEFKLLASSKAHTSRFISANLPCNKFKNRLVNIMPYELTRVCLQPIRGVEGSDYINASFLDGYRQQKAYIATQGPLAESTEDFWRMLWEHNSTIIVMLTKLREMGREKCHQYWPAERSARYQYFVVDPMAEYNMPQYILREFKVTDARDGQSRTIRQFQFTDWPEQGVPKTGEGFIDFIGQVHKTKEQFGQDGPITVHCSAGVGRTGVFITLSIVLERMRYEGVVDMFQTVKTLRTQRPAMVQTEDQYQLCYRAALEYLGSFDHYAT

Compound | AC50 | outcome
CCCCCCCCCCCCc1ccccc1S(=O)(=O)O | 25 µM (active) | 
CCN(CC)CCNc1ccc(CNC=O)c2sc3ccc(OC)cc3c(=O)c12 |  | inactive
Nc1cccc2c(N)cccc12 |  | inactive
